Results taken from PubChem BioAssay AID1159580 (chemical genetic matrix, 2015).
Where “and” joins values, the source holds several entries; their conditions need not be identical. Equal entries are not always repeated. Screen size: about 5,500 compounds; about 2,000 (36%) were called active. Another 18% or so got no clear call; they are omitted. No stated cut-off is given here; in the data, active means normalized growth mostly below about 0.91 (no sharp cut-off); inconclusive means no clear call, values can overlap the other calls; inactive means mostly above about 0.92. The list shows a part of the results.

Test: chemical genetic growth profiling, strain panel (AID 1159580);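 further: tested at 20 µM; growth read once vehicle control cultures reached saturation at 30 °C; 1 = growth at the plate median or of vehicle wells; lower values mean less growth of the strain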
Conditions: S. cerevisiae deletion strains, growth OD

Measured: normalized growth

COC(=O)Nc1nc2ccc(C(=O)c3ccccc3)cc2[nH]1
active: locus YBL061C, strain skt5, active compounds read low 0.903 | locus YBR009C, strain hhf1, active compounds read low 0.898 | locus YBR023C, strain chs3, active compounds read low 0.913 | locus YBR231C, strain swc5, active compounds read low 0.261 | locus YCL016C, strain dcc1, active compounds read low 0.902 | locus YCL029C, strain bik1, active compounds read low 0.781 | locus YDR137W, strain rgp1, active compounds read low 0.84 | locus YDR159W, strain sac3, active compounds read low 0.861 | locus YDR334W, strain swr1, active compounds read low 0.627 | locus YEL003W, strain gim4, active compounds read low 0.173 | locus YGL240W, strain doc1, active compounds read low 0.812 | locus YGR078C, strain PAC10, active compounds read low 0.0909 | locus YGR229C, strain SMI1, active compounds read low 0.775 | locus YHR142W, strain chs7, active compounds read low 0.872 | locus YHR200W, strain rpn10, active compounds read low 0.917 | locus YJL166W, strain qcr8, active compounds read low 0.868 | locus YJR066W, strain TOR1, active compounds read low 0.819
inactive: locus YAL013W, strain DEP1, active compounds read low 1.02 | locus YAL021C, strain ccr4, active compounds read low 0.95 | locus YAL026C, strain drs2, active compounds read low 0.963 | locus YAL030W, strain snc1, active compounds read low 0.983 | locus YBR021W, strain FUR4, active compounds read low 0.97 | locus YBR171W, strain sec66, active compounds read low 1.01 | locus YBR229C, strain ROT2, active compounds read low 1.02 | locus YBR279W, strain paf1, active compounds read low 0.958 | locus YCL011C, strain gbp2, active compounds read low 0.962 | locus YCL069W, strain vba3, active compounds read low 0.98 | locus YCR088W, strain abp1, active compounds read low 0.977 | locus YDL005C, strain med2, active compounds read low 0.959 | locus YDL035C, strain GPR1, active compounds read low 0.967 | locus YDL040C, strain nat1, active compounds read low 0.992 | locus YDL074C, strain BRE1, active compounds read low 0.924 | locus YDL101C, strain DUN1, active compounds read low 1.03 | locus YDL134C, strain PPH21, active compounds read low 1.01 | locus YDL185W, strain tfp1, active compounds read low 1.04 | locus YDL192W, strain arf1, active compounds read low 0.99 | locus YDR001C, strain nth1, active compounds read low 0.976 | locus YDR069C, strain doa4, active compounds read low 0.952 | locus YDR101C, strain arx1, active compounds read low 0.998 | locus YDR150W, strain NUM1, active compounds read low 1.01 | locus YDR162C, strain NBP2, active compounds read low 1.01 | locus YDR195W, strain ref2 0.979 | locus YDR297W, strain sur2, active compounds read low 0.963 | locus YDR318W, strain mcm21, active compounds read low 0.954 | locus YDR335W, strain msn5, active compounds read low 0.99 | locus YDR388W, active compounds read low 0.982 | locus YDR392W, strain spt3, active compounds read low 0.805 | locus YDR502C, strain sam2, active compounds read low 0.958 | locus YEL037C, strain rad23, active compounds read low 0.981 | locus YEL061C, strain CIN8 (second series), active compounds read low 0.976 | locus YEL061C, strain CIN8, active compounds read low 1 | locus YER015W, strain faa2, active compounds read low 0.974 | locus YER016W, strain bim1, active compounds read low 0.935 | locus YER110C, active compounds read low 1.02 | locus YER111C, strain swi4, active compounds read low 0.997 | locus YER155C, strain BEM2 (second series), active compounds read low 0.896 | locus YER155C, strain BEM2, active compounds read low 0.981 | locus YER167W, strain BCK2, active compounds read low 0.94 | locus YFR010W, strain ubp6, active compounds read low 0.98 | locus YGL078C, strain dbp3, active compounds read low 0.974 | locus YGL086W, strain mad1, active compounds read low 0.999 | locus YGL167C, strain pmr1, active compounds read low 0.979 | locus YGL173C, strain kem1, active compounds read low 0.981 | locus YGL227W, strain vid30, active compounds read low 0.977 | locus YGL248W, strain PDE1, active compounds read low 0.99 | locus YGL253W, strain hxk2, active compounds read low 0.951 | locus YGR135W, strain pre9, active compounds read low 0.948 | locus YGR252W, strain gcn5, active compounds read low 0.916 | locus YHR013C, strain ard1, active compounds read low 1 | locus YHR027C, strain rpn1, active compounds read low 0.931 | locus YHR030C, strain SLT2, active compounds read low 1.01 and 0.956 | locus YHR079C, strain IRE1 (second series), active compounds read low 0.999 | locus YHR079C, strain IRE1, active compounds read low 0.937 | locus YHR094C, strain hxt1, active compounds read low 1 | locus YHR129C, strain ARP1, active compounds read low 0.969 | locus YIL066C, strain RNR3, active compounds read low 1.01 | locus YIL073C, strain SPO22, active compounds read low 0.998 | locus YIL125W, strain kgd1, active compounds read low 0.971 | locus YIR030C, strain dcg1, active compounds read low 1 | locus YJL092W, strain hpr5, active compounds read low 0.965 | locus YJL095W, strain BCK1 (second series), active compounds read low 0.996 | locus YJL095W, strain BCK1, active compounds read low 1.06 and 0.938 | locus YJL115W, strain asf1, active compounds read low 0.977 | locus YJL129C, strain trk1, active compounds read low 0.906 | locus YJL134W, strain LCB3, active compounds read low 1 | locus YJL154C, strain vps35, active compounds read low 0.981 | locus YJL164C, strain tpk1, active compounds read low 0.957 | locus YJL168C, strain set2, active compounds read low 1 | locus YJL187C, strain SWE1 (second series), active compounds read low 1.01 | locus YJL187C, strain SWE1, active compounds read low 0.934 | locus YJR043C, strain POL32, active compounds read low 0.867
